Experimental data taken from PubChem BioAssay (EPA / NIEHS).
Calls of active or inactive are those of the source. How the source made its calls: active means hit-call score of the fitted dose curve at least 0.9, where 1 is the maximum; inactive means score below 0.9.

What was measured:
[1] = target: Nuclear respiratory factor 1 (Homo sapiens) (UniProt Q16656); experiment: ATG_NRF1_CIS: Attagene CIS-FACTORIAL HepG2 Assay for human Nuclear Respiratory Factor 1 (NRF1) Orphan Gene (AID 2282987); conditions: HepG2 NRF1 cis-element reporter, Attagene multiplex; actives raise or lower the signal
Procedure, shortened: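 HepG2 cells transiently transfected with multiple cis-regulated reporter units, exposed 24 h. Reporter mRNAs measured by RT-PCR, fluorescent labelling, HpaI digestion and capillary electrophoresis; bidirectional fitting against DMSO.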

[2] = ATG_NFI_CIS: Attagene CIS-FACTORIAL HepG2 Assay for human Nuclear Factor I (NFI) (AID 2282989); conditions: HepG2 cis-regulatory reporter, NFI response element transcription; actives raise or lower the signal
Procedure, shortened: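 HepG2, transient MRTU, 24 h exposure; RNA→cDNA→PCR→FAM label→HpaI→CE fluorescence. Bidirectional fit, DMSO = baseline.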

[3] = target: Myc proto-oncogene protein (Homo sapiens) (UniProt P01106); experiment: ATG_Myc_CIS: Attagene CIS-FACTORIAL HepG2 Assay for human Myelocytomatosis (Myc) Proto-Oncogene Transcription Factor (AID 2282990); conditions: HepG2, Attagene cis-reporter transcription factor activity; actives raise or lower the signal
Procedure, shortened: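 Cells of the HepG2 human liver line bear multiple cis-driven reporter transcription units. Reporter mRNA after 24 h exposure is reverse-transcribed, amplified, labelled and resolved by capillary electrophoresis, with gain- or loss-of-signal fitting relative to DMSO.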

[4] = ATG_NF_kB_CIS: Attagene CIS-FACTORIAL HepG2 Assay for human Nuclear Factor Kappa B (NF-kB) (AID 2282991); conditions: HepG2 Attagene cis-factorial NF-kB reporter mRNA; actives raise or lower the signal
Procedure, shortened: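 HepG2 cells transfected with cis-promoter-driven reporter units, so endogenous transcription factor activity is measured. Reporter mRNA quantified 24 h after dosing by RT-PCR and capillary electrophoresis, with bidirectional fitting against DMSO.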

[5] = ATG_NRF2_ARE_CIS: Attagene CIS-FACTORIAL HepG2 Assay for human Nuclear Factor Erythroid 2 Related Factor 2 (NFR2) response to Antioxidant Response Elements (ARE) (AID 2282992); conditions: HepG2 Attagene ARE/NRF2 reporter, transcription factor activity; actives raise or lower the signal;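 on AC50: reporter mRNA level measured by RT-PCR and capillary electrophoresis fluorescence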
Procedure, shortened: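 Fluorescence intensity of reporter-specific cDNA fragments, separated by capillary electrophoresis, reflects mRNA induction in transfected HepG2 cells at 24 h. Activity is fitted bidirectionally, DMSO serving as baseline.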

[6] = target: Cellular tumor antigen p53 (Homo sapiens) (UniProt P04637); experiment: ATG_p53_CIS: Attagene CIS-FACTORIAL HepG2 Assay for human p53 Transcription Factor (AID 2282994); conditions: HepG2 p53 cis-element reporter, Attagene mRNA; actives raise or lower the signal
Procedure, shortened: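 Transiently transfected HepG2 (multiple cis reporter transcription units); exposure 24 h; reporter RNA via RT-PCR, 6-FAM extension, 2 h HpaI digest at 37 C, CE detection; DMSO baseline.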

[7] = BSK_3C_TissueFactor: BioMAP Diversity Plus: 3C Assay for Tissue Factor Biomarker Activity (AID 2282997); conditions: BioMAP 3C HUVEC, tissue factor biomarker readout; actives raise or lower the signal
Procedure, shortened: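 In this endothelial system, HUVEC are treated for 24 h and Tissue Factor is assessed by ELISA, normalised to DMSO.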

[8] = BSK_3C_uPAR: BioMAP Diversity Plus: 3C Assay for Urokinase-type plasminogen activator receptor (uPAR) Biomarker Activity (AID 2282998); conditions: BioMAP 3C HUVEC, uPAR biomarker ELISA; actives raise or lower the signal
Procedure, shortened: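 Dose primary human umbilical vein endothelial cells, incubate 24 h, measure cell-surface uPAR by ELISA, then fit the signal in both directions against the DMSO negative control.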

[9] = BSK_3C_VCAM1: BioMAP Diversity Plus: 3C Assay for Vascular cell adhesion molecule 1 (VCAM1) Biomarker Activity (AID 2282999); conditions: BioMAP 3C HUVEC, VCAM1 ELISA, cytokine-stimulated; actives raise or lower the signal
Procedure, shortened: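 Activity fitted in both directions relative to DMSO, with ELISA measurement of the surface marker on primary HUVEC (3C) at 24 h post-treatment; parallel SRB staining (0.1% SRB, TCA-fixed, 560 nm) flagged overt cytotoxicity.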

[10] = ATG_Oct_MLP_CIS: Attagene CIS-FACTORIAL HepG2 Assay for human Octamer-Binding Transcription Factor (Oct) (AID 2282993); conditions: HepG2 Attagene cis-factorial Oct reporter, mRNA; actives raise or lower the signal
Procedure, shortened: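 Multiplexed cis-reporter assay in human liver HepG2 cells, 24 h incubation. Reporter RNA amplified and labelled, then resolved by capillary electrophoresis; DMSO serves as negative control and baseline.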

Nuclear respiratory factor 1 (Homo sapiens), sequence (Q16656 whole entry, looked up): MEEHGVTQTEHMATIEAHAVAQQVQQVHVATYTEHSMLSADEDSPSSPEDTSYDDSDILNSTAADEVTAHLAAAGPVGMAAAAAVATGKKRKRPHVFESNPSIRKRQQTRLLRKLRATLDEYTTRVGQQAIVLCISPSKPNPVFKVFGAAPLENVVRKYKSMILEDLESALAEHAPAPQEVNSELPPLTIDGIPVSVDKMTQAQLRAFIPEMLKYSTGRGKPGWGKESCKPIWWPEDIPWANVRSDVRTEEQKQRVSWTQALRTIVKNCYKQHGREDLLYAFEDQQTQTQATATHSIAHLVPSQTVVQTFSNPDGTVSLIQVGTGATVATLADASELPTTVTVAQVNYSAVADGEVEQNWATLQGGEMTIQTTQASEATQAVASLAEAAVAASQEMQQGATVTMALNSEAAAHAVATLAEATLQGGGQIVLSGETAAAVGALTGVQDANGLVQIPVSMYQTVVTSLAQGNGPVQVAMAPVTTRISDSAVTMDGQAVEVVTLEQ
Cellular tumor antigen p53 (Homo sapiens), sequence (P04637 whole entry, looked up): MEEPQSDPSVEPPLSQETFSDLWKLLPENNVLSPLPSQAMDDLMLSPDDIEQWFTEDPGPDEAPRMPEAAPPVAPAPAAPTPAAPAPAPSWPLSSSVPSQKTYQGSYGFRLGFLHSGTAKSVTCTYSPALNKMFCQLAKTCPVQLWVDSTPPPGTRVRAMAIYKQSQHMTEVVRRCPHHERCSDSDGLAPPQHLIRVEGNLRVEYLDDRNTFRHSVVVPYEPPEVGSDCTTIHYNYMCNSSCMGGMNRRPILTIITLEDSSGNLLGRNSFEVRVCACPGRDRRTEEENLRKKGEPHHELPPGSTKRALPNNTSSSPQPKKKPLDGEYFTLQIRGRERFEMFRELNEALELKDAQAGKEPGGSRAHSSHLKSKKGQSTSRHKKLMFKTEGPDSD
Myc proto-oncogene protein (Homo sapiens), sequence (P01106 whole entry, looked up): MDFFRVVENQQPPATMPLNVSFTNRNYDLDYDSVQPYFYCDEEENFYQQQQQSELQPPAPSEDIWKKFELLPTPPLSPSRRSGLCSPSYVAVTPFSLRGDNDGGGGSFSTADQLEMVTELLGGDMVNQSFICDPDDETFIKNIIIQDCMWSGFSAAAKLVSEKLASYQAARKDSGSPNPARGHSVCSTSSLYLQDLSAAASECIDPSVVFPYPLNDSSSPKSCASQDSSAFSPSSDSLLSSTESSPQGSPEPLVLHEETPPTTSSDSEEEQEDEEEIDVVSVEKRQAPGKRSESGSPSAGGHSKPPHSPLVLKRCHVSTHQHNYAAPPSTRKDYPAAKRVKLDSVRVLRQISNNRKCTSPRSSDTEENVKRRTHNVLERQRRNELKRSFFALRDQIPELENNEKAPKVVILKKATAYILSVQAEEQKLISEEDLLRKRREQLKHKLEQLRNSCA

With `O=C(O)C(F)(F)C(F)(F)C(F)(F)C(F)(F)F` the outcome [1] was “inactive”, the outcome [2] was “inactive” and the outcome [3] was “inactive”. For the same compound, the outcome [4] was “inactive”, the outcome [5] was “inactive” and the outcome [6] was “inactive”. The outcome [7] was “inactive”, the outcome [8] was “inactive” and the outcome [9] was “inactive”.
With `FC(F)(F)C(F)(F)C(F)(F)C(F)(F)C(F)(F)C(F)(F)CCS` the outcome [1] was “inactive”, the outcome [2] was “inactive” and the outcome [3] was “inactive”. For the same compound, the outcome [4] was “inactive”, the outcome [5] was “inactive” and the outcome [6] was “inactive”. The outcome [7] was “inactive”, the outcome [8] was “inactive” and the outcome [9] was “inactive”.
With `Cc1ccc(S(=O)(=O)OCC(F)(F)C(F)(F)C(F)(F)C(F)(F)C(F)(F)C(F)F)cc1` the outcome [1] was “inactive”, the outcome [2] was “inactive” and the outcome [3] was “inactive”. The outcome [4] was “inactive”, the outcome [5] was “inactive” and the outcome [10] was “inactive”. The outcome [6] was “inactive”, the outcome [7] was “inactive” and the outcome [8] was “inactive”. The outcome [9] was “inactive”.
For `CCCCOCCOCCOC(=O)CCCCC(=O)OCCOCCOCCCC`, the outcome [1] was “inactive”, the outcome [2] was “inactive” and the outcome [3] was “inactive”. For the same compound, the outcome [4] was “inactive”, the outcome [5] was “inactive” and the outcome [7] was “inactive”. For the same compound, the outcome [8] was “inactive” and the outcome [9] was “inactive”.
In the case of `CO[Si](OC)(c1ccccc1)c1ccccc1`, the outcome [1] is reported as “inactive”, the outcome [2] is reported as “inactive” and the outcome [3] is reported as “inactive”. For the same compound, the outcome [4] was “inactive”, the outcome [5] was “inactive” and the outcome [10] was “inactive”. For the same compound, the outcome [6] was “inactive”, the outcome [7] was “inactive” and the AC50 [8] was 34.8 µM (active). The AC50 [9] was 36.7 µM (active).
For `CCc1ccc(C(c2ccc(CC)cc2)C(Cl)Cl)cc1`, the outcome [1] was “inactive”, the outcome [2] was “inactive” and the outcome [3] was “inactive”. For the same compound, the AC50 [5] was 56.5 µM (active), the outcome [10] was “inactive” and the outcome [6] was “inactive”. The outcome [7] was “inactive”, the AC50 [8] was 12.2 µM (active) and the AC50 [9] was 27.4 µM (active).
In the case of `OCC(F)(F)C(F)(F)C(F)(F)C(F)(F)C(F)(F)C(F)(F)F`, the outcome [1] is reported as “inactive”, the outcome [2] is reported as “inactive” and the outcome [3] is reported as “inactive”. For the same compound, the outcome [4] was “inactive”, the AC50 [5] was 225 µM (active) and the outcome [10] was “inactive”. The AC50 [6] was 257 µM (active), the outcome [7] was “inactive” and the outcome [8] was “inactive”. For the same compound, the outcome [9] was “inactive”.
For `FC(F)(F)C(F)(F)C(F)(F)C(F)(F)C(F)(F)C(F)(F)C(F)(F)Br`, the outcome [1] was “inactive”, the outcome [2] was “inactive” and the outcome [3] was “inactive”. The outcome [4] was “inactive”, the outcome [5] was “inactive” and the outcome [6] was “inactive”. The outcome [7] was “inactive”, the outcome [8] was “inactive” and the outcome [9] was “inactive”.
With `CC(C)OC(=O)c1ccccc1C(=O)OC(C)C` the outcome [1] was “inactive”, the outcome [3] was “inactive” and the outcome [4] was “inactive”. For the same compound, the outcome [5] was “inactive”.
In the case of `c1ccc(-c2ccccc2-c2ccccc2)cc1`, the outcome [1] is reported as “inactive”, the AC50 [2] is reported as 100 µM (active) and the outcome [3] is reported as “inactive”. For the same compound, the outcome [4] was “inactive”, the AC50 [5] was 32.9 µM (active) and the outcome [6] was “inactive”.
For `CC(Cc1ccc(O)c(O)c1)C(C)Cc1ccc(O)c(O)c1` (stereo unspecified), the outcome [1] was “inactive”, the AC50 [2] was 19 µM (active) and the outcome [3] was “inactive”. The AC50 [4] was 55.3 µM (active), the AC50 [5] was 22.8 µM (active) and the outcome [6] was “inactive”.
With `Nc1ccc(S(=O)(=O)Nc2nccs2)cc1` the outcome [1] was “inactive”, the outcome [2] was “inactive” and the outcome [3] was “inactive”. For the same compound, the outcome [4] was “inactive”, the outcome [5] was “inactive” and the outcome [6] was “inactive”.
In the case of `O=C(C=Cc1ccccc1)OCC=Cc1ccccc1`, the outcome [1] is reported as “inactive”, the outcome [3] is reported as “inactive” and the AC50 [5] is reported as 2.64 µM (active). For the same compound, the outcome [10] was “inactive” and the outcome [6] was “inactive”.
